# Source: PubChem
# Ins promoter up: insulin promoter activators in MIN6 cells, imaging, high-content screening, mouse beta cells; z-score at 5 µM; 0.3% of 190,000 active; MIN6 insulin promoter-GFP reporter; active compounds read high;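 active = z-score above 3 at 5 µM with at least 500 cells counted in the well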
# ROMK mod: ROMK potassium channel modulators, primary screen, cell-based, thallium flux, MLSMR library | AID 1918, 2009 | B-score at 10 µM | Tet-inducible ROMK, thallium flux fluorescence; actives lie on both sides | 2% of 130,000 active;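 active = signal ratio slope over the read window, or its plate-corrected B-score, at least 3 SD from the plate mean, either direction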;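 also: B-score of the F/F0 ratio slope over 7 to 12 s after thallium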
# Target sequence (P48048 whole entry, looked up): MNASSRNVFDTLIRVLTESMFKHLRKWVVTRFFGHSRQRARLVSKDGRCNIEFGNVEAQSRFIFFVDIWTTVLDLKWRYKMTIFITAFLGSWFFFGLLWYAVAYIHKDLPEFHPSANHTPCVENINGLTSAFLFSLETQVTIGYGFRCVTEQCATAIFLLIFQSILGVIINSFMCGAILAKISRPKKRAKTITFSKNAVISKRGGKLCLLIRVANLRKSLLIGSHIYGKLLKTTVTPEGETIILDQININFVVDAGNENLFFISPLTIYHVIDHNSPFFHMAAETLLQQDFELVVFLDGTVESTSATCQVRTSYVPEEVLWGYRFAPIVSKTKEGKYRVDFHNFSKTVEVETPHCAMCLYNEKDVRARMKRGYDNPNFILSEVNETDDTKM
# KCC2 mod: KCC2 cotransporter modulators, thallium flux, primary screen, cell-based, HEK293 KCC2, FluoZin-2 fluorescence, MLSMR | Solute carrier family 12 member 5 (Homo sapiens), Q9H2X9 | KCC2 cells, thallium flux FluoZin-2 fluorescence | B-score of Tl+ flux slope (higher = more flux/activation; lower = inhibition) at 10 µM | 2.2% of 190,000 active;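 active = thallium flux slope and its plate-corrected score both differing from the plate sample mean at a set confidence after two filtering rounds, in either direction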;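 also: slope of fluorescence scaled to starting intensity during 10 to 20 s after thallium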
# INS promoter inh: inhibitors of insulin promoter-driven GFP, primary screen, imaging, TRM-6 cells (human fetal islet line), eGFP reporter, cell count; reporter expression induced with tamoxifen; inhibition, % at 2 µM; 0.9% of 130,000 active; AID 1273, 2008;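 active = inhibition above the mean plus 3 SD, with well images judged a real hit on visual review, cut at about 60% in these data, passing the limit was not always enough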
# WT yeast gro inh: growth inhibition of WT strain, primary screen, mitochondrial fusion inhibitor project, WT and mutant strains, chemical genetic; mitochondrial fusion phenotypic screen; inhibition, % at 10 µM; 2.1% of 190,000 active; AID 1362, 2008; in the data active = inhibition above about 58%; tested in S. cerevisiae
# L major viab: Leishmania major promastigote growth inhibition, primary screen. inhibition, % at 10 µM. Leishmania major promastigotes, resazurin fluorescence viability. 9% of 200,000 active; in the data active = inhibition above about 50%;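 also: promastigotes grown with compound for 44 hours at 28 °C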
# Numbers without * were called inactive; / = no result given. Sampled rows, rich in hits. Any-hit rate of the full collection: about 12%.
SMILES,Ins promoter up,ROMK mod,KCC2 mod,INS promoter inh,WT yeast gro inh,L major viab
COc1ccc(S(=O)(=O)Nc2ccc3c(c2)OCCO3)cc1Cl,/,/,/,29,/,71*
NC1=Nc2cccc3cccc1c23,-0.02,-1.2,-0.1,-87,26,52*
CCC(=O)Nc1nc(-c2cc([N+](=O)[O-])cs2)cs1,0.33,0.71,0.43,-136,10,90*
O=C(NNc1c2ccccc2nc2ccccc12)c1cccc(O)c1,-0.02,/,-0.84,/,25,90*
COc1cc(/C=C/C(=O)O)ccc1S(=O)(=O)N1CCCc2ccccc21,-0.38,0.89,1.2,-173,0,23
c1ccc(Cn2nnnc2C(c2cccnc2)N2CCN(c3ccccc3)CC2)cc1 (stereo not drawn),-0.74,/,-0.0053,/,-36,99*
O=C(Nc1cccc(-c2cnc3ccccc3n2)c1)c1cccc(NC(=O)c2ccco2)c1,/,-0.95,-0.84,-7,21,69*
COc1cc(NC(=O)Nc2cccc(Cl)c2)c(OC)cc1NC(=O)CN1CCCCC1,-1.3,/,-0.15,8,44,51*
Cc1ccc2nc3c(cc(S(=O)(=O)c4ccccc4)c(=N)n3Cc3ccco3)c(=O)n2c1,-1.3,0.0058,1.5,-333,17,81*
CCOC(=O)C1(CC2CC2)CCN(Cc2ccc(C(=O)OC)cc2)CC1,/,-0.5,0.59,/,7,92*
O=C(CC1S/C(=N/N=C/c2c[nH]c3ccccc23)NC1=O)Nc1ccccc1 (stereo not drawn),0.38,1.3,1.6,45,3,79*
O=C(NC(=O)c1ccccc1F)OCc1ccc(Cl)cc1Cl,/,/,-1.1,/,/,/
Cc1ccc(SC/C(O)=C(\C#N)c2nc3ccccc3s2)cc1,0.56,/,-2.3,67,7,-9
CN1CCN(C(=O)/C(=C\c2cccs2)NC(=O)c2ccco2)CC1,-6.3,-0.32,0.97,13,-8,3
CCOc1cc(C2NC(=O)NC(C)=C2C(C)=O)cc(Cl)c1OCC(=O)O (stereo not drawn),0.2,0.47,0.5,17,-15,-6
CCC(C)(C)n1nnnc1C(c1cccc(C#N)c1)N1CCN(c2cc(C)ccc2C)CC1 (stereo not drawn),-0.12,/,/,/,/,/
CC(C)(C)c1ccc(C(=O)NCC(=O)O)cc1,0.84,1.1,0.71,/,11,-8
COc1cccc(OCCCn2cc(/C=C3/C(=N)N4C=C(C)SC4=NC3=O)c3ccccc32)c1,1.6,0.52,-0.19,-83,4,95*
CC(C)C(=O)Nc1sc2c(c1-c1nc3ccccc3[nH]1)CCCC2,-2,/,0.21,11,21,61*
O=C1N(Cc2cccnc2)C[C@@H]2C[C@@H](c3ccccc3C#Cc3ccccc3)N3CCC[C@@]123,0.28,-0.087,/,/,15,6
COc1ccc(C(=O)N(CN2CCCC2=O)c2ccc(C)cc2)cc1,3.4*,-0.63,/,/,-26,-3
O=c1[nH]c(=O)n(Cc2ccco2)c2c1C(C(F)(F)F)(C(F)(F)F)N=C(Cc1ccccc1)N2,0.42,/,-0.55,-47,62*,10
Cc1cc(C=O)c(C)n1-c1ccc(N2CCOCC2)cc1,/,/,0.059,-44,3,-4
CCc1ccc(C(=O)Nc2cccnc2Oc2ccc(Cl)cc2)cc1,0.21,/,-2.6,/,/,/
CC1=NN(c2ccc(C(=O)OC(C)C)cc2)C(=O)/C1=C\C=C\c1ccco1,-1.1,-0.45,2,38,4,76*
SMILES,Ins promoter up,ROMK mod,KCC2 mod,INS promoter inh,WT yeast gro inh,L major viab
Cc1ccc(C(=O)Nc2cccnc2)cc1NC(=O)c1ccco1,0.29,/,0.65,11,-11,6
Cc1ccc(S(=O)(=O)NCC(=O)N(CC(=O)NCc2ccco2)Cc2ccc3c(c2)OCO3)cc1,0.03,/,-0.24,26,-28,-5
Cn1c(SCC(=O)NCCN2C(=O)CSC2=O)nnc1-c1ccccc1,-0.17,0.37,0.99,-8,-9,56*
CCCCCCCCNc1ncnc2ccccc12,/,-0.99,/,53,69,77*
C=CCSC1=NC(N)=C(C#N)C2(CCCCC2)C1C(N)=O (stereo not drawn),-0.49,/,0.56,-2,0,-6
Cc1ccc(C(C)(C)C)cc1S(=O)(=O)Nc1cccc(S(=O)(=O)NC2=NCCC2)c1,-0.13,0.2,-0.011,31,-1,-6
CCn1c(/N=C/c2ccccc2NS(=O)(=O)c2ccc(C)cc2)nc2ccccc21,-0.08,/,-1.5,30,23,85*
COc1ccccc1C(=O)NCC(=O)Nc1ccccc1,-0.36,/,0.52,-33,-10,-5
O=C(c1ccc(Cl)cc1)c1c[nH]c(C(=O)C(Cl)(Cl)Cl)c1,-0.36,0.79,-1,14,82*,86*
O=C(Nn1cc(C(=O)Nc2ccccc2F)c2ccccc2c1=O)c1cnccn1,0.71,0.14,1.3,/,7,74*
CN(C)S(=O)(=O)c1cccc(C(=O)NCC2CCCO2)c1 (stereo not drawn),0.78,/,-1.1,38,97*,-2
CC(Nc1nc(N2CCCCC2)nc2ccccc12)c1ccccc1 (stereo not drawn),2,/,-0.038,-71,17,100*
CCCCOC(=O)c1c(C)oc2ccc(NS(=O)(=O)c3ccc4c5c(cccc35)C(=O)N4)cc12,/,0.093,/,59,22,1
CCNC(=S)/N=C(\N)Nc1nc(C)c2cc(C)ccc2n1,-1.4,0.4,-1,/,42,81*
CCOC(=O)c1c(-c2ccccc2)csc1NC(=O)CCN1CCOCC1,-0.16,-0.41,0.04,-29,57,98*
CC1=C(C(=O)Nc2ccccc2)C2(CCCCC2)C(C#N)=C(S)N1,-0.97,/,0.61,17,2,-4
Cc1ccc(C(=O)C(C)Oc2cccc(NC(=O)c3ccco3)c2)cc1 (stereo not drawn),/,-0.47,-1.5,-99,-12,97*
CCn1cc(CNC(=O)c2cc(-c3cc(OC)ccc3OC)nc3ccccc23)c(C)n1,-0.4,-0.18,-0.02,43,-6,56*
O=C(O)C1C2C=CC(C2)C1C(=O)NCc1ccc(Cl)c(Cl)c1 (stereo not drawn),-0.01,0.014,-0.25,-54,2,53*
CC1CC(C)(C)N2C(=O)C(=C(C#N)C#N)c3cccc1c32 (stereo not drawn),-0.51,/,-1.2,/,/,/
Cc1ccc2cc(CN(CCCN(C)C)C(=O)NCc3ccccc3)c(=O)[nH]c2c1C,-1.3,/,0.087,-80,13,10
CCC(=O)NC(c1ccccc1)c1nc2ccccc2[nH]1 (stereo not drawn),1.1,-0.59,1.1,-16,0,18
CCN(CC)C(=O)CSc1nnc(-c2ccc(S(=O)(=O)N3CCCC3)cc2)o1,-0.75,0.21,/,-7,3,99*
Cc1ccc(N=Nc2ccc(O)c(P(=O)(c3ccccc3)c3ccccc3)c2)cc1,-0.02,/,/,/,/,/
O=C(COC(=O)c1ccco1)NCc1ccccc1Cl,0.63,0.43,-0.34,43,-11,0
CC(O)CNCc1ccc(-c2ccccc2)cc1 (stereo not drawn),-1.4,/,/,/,-11,89*
Cc1cccc2[nH]c3c(N4CCC5(CC4)OCCO5)ncnc3c12,-1,/,-2,-23,-9,43
CCOc1ccc2nc(NC3=NC(C)(C)C=C(C)N3)nc(C)c2c1,-3.1,-1.2,1.4,/,14,98*
